The source of these data is PubChem BioAssay AID2235 (The Scripps Research Institute Molecular Screening Center, 2010).

Hit rate of the full screen: of about 320,000 compounds, about 2,800 (0.88%) were called active.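 Rule for the calls: active = inhibition above the mean inhibition of all tested compounds plus 3 SD, computed separately for each screening campaign (cut at about 15% in these data); inactive = the rest.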 Only a selection was taken, and actives are over-represented in it overall.

For the assay, the target named is Serine/threonine-protein phosphatase PP1-alpha catalytic subunit (Homo sapiens) (UniProt P62136). Put plainly: PP1-alpha phosphatase inhibitors, primary screen, counter-screen for PP5 inhibitor project, biochemical, fluorescence, OMFP substrate, single point (AID 2235). Particulars: purified PP1alpha, at 6.7 µM, stronger effect = higher value.
Chain of Serine/threonine-protein phosphatase PP1-alpha catalytic subunit (Homo sapiens) (P62136 whole entry, looked up): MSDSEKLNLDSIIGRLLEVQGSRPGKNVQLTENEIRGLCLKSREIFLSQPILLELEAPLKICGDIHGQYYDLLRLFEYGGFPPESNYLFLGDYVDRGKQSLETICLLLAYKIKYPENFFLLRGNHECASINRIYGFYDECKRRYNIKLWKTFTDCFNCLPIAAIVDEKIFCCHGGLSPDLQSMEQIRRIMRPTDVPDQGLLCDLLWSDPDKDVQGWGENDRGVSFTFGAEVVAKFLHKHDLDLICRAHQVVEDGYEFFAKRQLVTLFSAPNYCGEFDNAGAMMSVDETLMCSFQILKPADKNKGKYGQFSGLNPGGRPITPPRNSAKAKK
The inhibition is the drop in the measured response relative to a control, in per cent. As for `C=CCn1c(=NC(=O)c2cccs2)sc2cc(NC(C)=O)ccc21`, the inhibition is 14.5% (inactive).

As for `CN(C)c1nc(Nc2ccc(Cl)c(Cl)c2)nc(N(C)C)n1`, the inhibition is 0.07% (inactive).

As to `COc1cc2nc(Cl)nc(NCCO)c2cc1OC`, the inhibition is -3.14% (inactive).

Regarding `O=C(Nc1ccccc1F)c1ccc(S(=O)(=O)N2CCCCCC2)cc1`, the inhibition was 0.94% (inactive).

Regarding `Cc1ccnc(NC(=O)c2ccc(Cl)c([N+](=O)[O-])c2)c1`, the inhibition was -0.42% (inactive).

With `CCC(=O)OCCNc1nc(-c2ccccc2)nc2ccccc12`, the inhibition was 0.15% (inactive).

`CCOc1ccc(-n2c(SCC(=O)Nc3ccc(OC)cc3)nc3sc4c(c3c2=O)CCN(C)C4)cc1`: the inhibition is 11.8% (inactive).

`Cc1ccc(-c2cc(C(=O)Nc3nn[nH]n3)c3ccccc3n2)c(C)c1`: the inhibition was 21.8% (active).

With `C#CCOCCOCCOCCNc1nc(N2CCN(C(=O)CCCCCCCCCCNC(=O)[C@H]([C@@H](C)CC)n3cc(CCCCN=C(N)N)nn3)CC2)nc(N2CCN(C(=O)CCCCCCCCCCNC(=O)[C@H](CO)n3cc(CCCSC)nn3)CC2)n1`, the inhibition is 53.8% (active).

Turning to `Cc1cc(Nc2ccc(Br)cc2F)n2ncnc2n1`, the inhibition is -2.4% (inactive).

`COc1ccc(CNC(=O)C(c2ccc(O)cc2)N(Cc2ccco2)C(=O)c2snc(C(N)=O)c2N)cc1` (stereo unspecified): the inhibition was 4.97% (inactive).

In the case of `N#Cc1c(Cl)nc(-c2cccnc2)nc1-c1ccccc1`, the inhibition was -1.04% (inactive).

For `O=C(CSc1nnnn1-c1ccc(O)cc1)N1N=C(c2ccc3ccccc3c2)CC1c1ccccc1` (stereo unspecified), the inhibition is -3.09% (inactive).

On to `Cc1cc(Nc2ccccc2)n(C(=O)c2ccc(N)cc2)n1`, for which the inhibition was 22.3% (active).

`O=S(=O)(c1ccc(F)cc1)n1ccc(-c2cnc(-c3ccccc3)s2)n1`: the inhibition is 5.23% (inactive).

Consider `Cc1ccc(O)c(CNc2nc3ccccc3n2C)c1`, for which the inhibition is -1.3% (inactive).

For `C=CCOc1cccc(C2C(C(=O)c3ccc(C)o3)=C(O)C(=O)N2CCCn2ccnc2)c1` (stereo unspecified), the inhibition was 17.4% (active).

For `COc1ccc(-c2nc3c(s2)CCc2onc(-c4ccc(Br)cc4)c2-3)cc1`, the inhibition is -1.07% (inactive).

With `O=C(COC(=O)c1ccccc1Br)Nc1nnc(-c2ccccc2)o1`, the inhibition was 13.9% (inactive).

For `Cc1cccnc1NC(=O)c1cccc(S(=O)(=O)N2CCN(c3ccc(F)cc3)CC2)c1`, the inhibition is -3.22% (inactive).

As for `COc1ccc(C(C(=O)NC2CCCCC2)N(C(=O)Cc2c[nH]c3ccccc23)c2ccccc2)cc1OC` (stereo unspecified), the inhibition was 2.63% (inactive).

On to `Cc1ccc(OCC(=O)Nc2ccc(-c3nc4ncccc4o3)cc2)cc1`, for which the inhibition is 0.81% (inactive).

Turning to `COc1ccc(Cn2nnc3c(=O)[nH]c(C4CCN(C(=O)c5ccccc5Cl)CC4)nc32)cc1`, the inhibition was 1.01% (inactive).

Consider `O=C(NCc1ccc2c(c1)OCO2)c1cc(F)c(F)cc1Cl`, for which the inhibition is 2.6% (inactive).

As for `Cn1c(Nc2cccc(Cl)c2)nc2ccccc21`, the inhibition is -3.75% (inactive).

`[2H]C(CCOS(N)(=O)=O)c1ccccc1` (stereo unspecified): the inhibition is -3.22% (inactive).
